# Test results taken from PubChem BioAssay AID1035470 (Broad Institute, 2014).
# The whole screen tested about 1,800 compounds, of which fewer than 10 were called active. Roughly 16% stayed inconclusive and do not appear here.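 The calls were made as follows: active = compound lowering the normal-ribosome reporter at least twice as much as the humanized-ribosome reporter, growth loss under a set limit; inconclusive = no clear call, values can overlap the other calls; inactive = the rest.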 The list is a sample of the results. Measured potencies and affinities stand elsewhere.
# Assay: E. coli strain growth, wild-type against G2058 humanized RFP mutant – G2058 mutant RFP vs wild-type GFP, cherry-pick, two tests, dose response (AID 1035470)
# Details: E. coli WT-GFP vs G2058-humanized RFP, fluorescence, 24 h; series mostly up to 50 µM; activity change, negative = inhibition: at the top concentration
row,SMILES,"activity change, negative = inhibition"
1,CC1(C)CC(=O)c2cnc(N3CCc4ccccc43)nc2C1,6.66 (inactive)
2,S=c1nc(-c2cc(Cl)cc(Cl)c2)[nH][nH]1,-16.2 (inactive)
3,O=[N+]([O-])c1ccc(NCCNCCOc2nonc2-c2ccccc2)c([N+](=O)[O-])c1,-27.2 (inactive)
4,Cc1nn2c(NCc3ccccn3)cc(C(C)C)nc2c1-c1ccccc1,-11.1 (inactive)
5,O=S(=O)(NOCc1ccc(Cl)cc1)c1ccc(Cl)cc1,-15 (inactive)
6,O=C(Nc1ccc2c(c1)OCCO2)C1C(c2ccccc2)=Nc2ccccc2N1C(=O)c1cccnc1 (stereo not drawn),0.765 (inactive)
7,O=C(COc1ccccc1Cl)Nc1nc(-c2ccncc2)cs1,-15.4 (inactive)
8,CCOc1ccccc1N1CC(C(=O)Nc2cccc(S(=O)(=O)N3CCCCC3)c2)CC1=O (stereo not drawn),-18 (inactive)
9,COc1ccc(-c2csc3ncn(-c4ccc(C)cc4)c(=O)c23)cc1OC,-22.9 (inactive)
10,O=C(NCc1nnnn1-c1ccc(Cl)cc1)c1ccc([N+](=O)[O-])o1,-6.35 (inactive)
11,O=[N+]([O-])c1cccc(COc2ccc(CN3CCOCC3)cc2)c1,-1.83 (inactive)
12,C[C@@H]1CN([C@@H](C)CO)C(=O)c2cc(NC(=O)C3CC3)ccc2O[C@H]1CN(C)C(=O)Nc1ccc(C(F)(F)F)cc1,-10.7 (inactive)
13,CCN(CC(=O)Nc1cccc(S(=O)(=O)N2CCCC2)c1)CC(=O)Nc1ccccc1OC,-14.9 (inactive)
14,COC(=O)c1ccc2nc(-c3ccco3)c(Cc3ccc(C)cc3)n2c1,-19.6 (inactive)
15,COc1ccc(CC(=O)Nc2cc(S(=O)(=O)Nc3ccc(OC)cc3)ccc2OC)cc1,-11.4 (inactive)
16,CC(C)CNc1nc(S(=O)(=O)c2ccccc2)c(Cl)s1,-11.6 (inactive)
17,O=C(CN1CCCCC1)n1c2ccccc2c2ccccc21,1.66 (inactive)
18,O=C1c2ccccc2C(c2nnnn2Cc2ccccc2)N1Cc1cccc(F)c1 (stereo not drawn),-9.45 (inactive)
19,Cc1nn(CC(=O)c2ccc(Br)s2)c(C)c1[N+](=O)[O-],-2.97 (inactive)
20,Brc1ccc(-n2cnc(-c3ccccc3)c2)cc1,2.89 (inactive)
21,NC(=O)c1cccnc1Oc1ccc(Cl)cc1Cl,-0.964 (inactive)
22,CCc1ccc(NC(=O)CCc2c(C)nn(-c3ccc(N4CCCCC4)nn3)c2C)cc1,-14.7 (inactive)
23,COc1ccc2c(c1)-c1nc(N)sc1CC2,-4.08 (inactive)
24,CC(C)(C)N(Cc1ccccc1)C(=O)COC(=O)Cn1cnc2ccccc2c1=O,-17.1 (inactive)
25,COc1ccc(OC)c(NC(=O)CN(C)CC(=O)Nc2ccccc2Br)c1,-33 (inactive)
26,O=C(c1ccccc1)C1CN(Cc2ccccc2)CCC1(O)c1ccccc1 (stereo not drawn),-2.03 (inactive)
27,CCC1(CC)NC(=O)N(CC(=O)N2N=C(c3ccc(Cl)cc3)CC2c2ccco2)C1=O (stereo not drawn),-18.3 (inactive)

row,SMILES,"activity change, negative = inhibition"
1,CCOc1ccccc1C(=O)NCC(=O)OCCOc1cccc(Cl)c1,-3.78 (inactive)
2,O=C(Nc1cc(F)ccc1F)N1CCCCN2[C@@H](CO)[C@H](c3ccc(-c4ccncc4)cc3)[C@@H]2C1,-2.55 (inactive)
3,O=S1(=O)N[C@H](Cc2ccccc2)COc2cc(N3CCSCC3)ccc21,-14 (inactive)
4,COc1cccc(NC(=O)c2ccc(NCCCN3CCC(C)CC3)c([N+](=O)[O-])c2)c1,-20 (inactive)
5,Cc1noc(C)c1S(=O)(=O)N(Cc1ccccc1)C(C)C,-8.45 (inactive)
6,Cc1ccc(-c2c(=O)n(O)c3ccccc3[n+]2[O-])cc1,-1.24 (inactive)
7,Cc1nn2c(C)c(C(=O)Nc3ccccc3)cnc2c1-c1ccccc1,-2.61 (inactive)
8,CC(C)(C)S(=O)(=O)Cc1nc(-c2ccc(Cl)c(Cl)c2)cs1,-9.21 (inactive)
9,CCCCc1cc2c(cc1NC(=O)CN1CCCCC1)OCCO2,2.37 (inactive)
10,COC(=O)c1ccsc1NC(=O)c1cccc(OC)c1,-15.2 (inactive)
11,O=[N+]([O-])c1ccc(O)c(CSc2nnnn2-c2ccccc2)c1,1.54 (inactive)
12,COCC(C)NC(=O)c1nn(Cc2ccccc2)c(=O)c2ccccc12 (stereo not drawn),-8.39 (inactive)
13,Cc1ccc(NC(=O)C[n+]2cc(-c3ccccc3)n3c2CCC3)c(C)c1,-8.76 (inactive)
14,COc1cc(OC)c(NS(=O)(=O)c2cccc(C(=O)OCC(=O)NCC3CCCO3)c2)cc1Cl (stereo not drawn),-3.42 (inactive)
15,Cc1ccc(Nc2nc(C(=O)NCC3CCCO3)cs2)cc1 (stereo not drawn),0.237 (inactive)
16,CCOC(=O)c1cccc(OS(=O)(=O)Cc2ccccc2)c1,-24.3 (inactive)
17,Cc1ccc(S(=O)(=O)NCc2c(-c3ccccc3)noc2C)cc1,-15.8 (inactive)
18,Cc1ccc(NC(=O)COC(=O)CCNS(=O)(=O)c2c(Cl)cccc2Cl)cc1,1.97 (inactive)
19,CC1CCN(C(=O)COC(=O)c2ccccc2NC(=O)c2ccco2)CC1,-7.91 (inactive)
20,CCc1cccc(NC(=O)c2ccc3c(=O)n4c(nc3c2)CCCCC4)c1,-6.15 (inactive)
21,Cc1cc(C)cc(NC(=O)COC(=O)CC2CCCC2)c1,4.58 (inactive)
22,CCn1c(COc2cccc(OC)c2)nnc1SCC(=O)Nc1cc(OC)ccc1OC,-12 (inactive)
23,COc1ccc(S(=O)(=O)N2CCOc3ccccc32)cc1,-15.4 (inactive)
24,COc1ccc(-n2nc3cc(N)c(Br)cc3n2)cc1,-9.4 (inactive)
25,COC(=O)[C@]1(Sc2ccc(C)cc2)CC(=O)N[C@@H]1c1ccccc1,-6.4 (inactive)
26,O=C(CSc1nc2ccccc2n1S(=O)(=O)c1cccc([N+](=O)[O-])c1)NCCc1ccccc1,-5.02 (inactive)
